In general, inhibition refers to the share of the control response that was lost under treatment.

The source made the active and inactive calls. How the calls were made is not given here.

In this assay the target is Pantothenate synthetase (Mycobacterium tuberculosis (strain ATCC 25618 / H37Rv)) (UniProt P9WIL5). The assay can be described thus: Recombinant Mtb pantothenate synthetase (PanC) inhibitors, coupled enzyme, confirmatory (AID 375).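 Further: 0% = full reaction with vehicle and 100% = no enzyme background.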 The settings on record: coupled enzyme assay; at 10 µM, active compounds read high.
Chain of Pantothenate synthetase (Mycobacterium tuberculosis (strain ATCC 25618 / H37Rv)) (P9WIL5 whole entry, looked up): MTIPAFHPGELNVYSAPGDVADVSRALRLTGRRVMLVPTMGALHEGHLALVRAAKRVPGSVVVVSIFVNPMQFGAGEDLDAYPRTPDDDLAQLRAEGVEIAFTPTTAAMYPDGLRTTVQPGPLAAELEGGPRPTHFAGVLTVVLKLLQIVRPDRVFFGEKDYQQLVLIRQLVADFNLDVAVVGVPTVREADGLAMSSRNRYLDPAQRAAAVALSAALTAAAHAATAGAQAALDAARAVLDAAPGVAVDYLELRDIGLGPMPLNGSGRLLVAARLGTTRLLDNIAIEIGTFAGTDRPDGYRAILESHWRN
In the case of `Cc1ccc2c(c1)c1c3n2CC(=C2C(=O)OC(C)(C)OC2=O)NC3CCC1` (configuration not stated), the inhibition was 6% (inactive).

For the compound `CN(C)Cc1cn(CCC(=O)O)c2ccccc12`, the inhibition was 1% (inactive). Take `Cc1ccc(-n2c(-c3ccncc3)nnc2-c2cccs2)cc1`: the inhibition was 1% (inactive). With `CCCCN(C)C(=O)CS(=O)(=O)Cc1nc(-c2cccc(OC)c2)oc1C`, the inhibition was 0% (inactive). Next, `Cc1ccc2nc(C(F)(F)F)c(C#N)c(N)c2c1`: 7% (inactive). `O=C(CN1CCN(c2cccc(Cl)c2)CC1)N1CCCC1`: the inhibition is 4% (inactive). Regarding `COc1cccc(-n2nnnc2SCC(=O)NCc2ccco2)c1`, the inhibition is 0% (inactive). For the compound `Cc1csc(NC(=O)CSc2nnc(Cc3cccn3C)n2-c2ccc(F)cc2)n1`, the inhibition was 0% (inactive). For `N#CC1=C(N)C(C#N)(C#N)[C@H](c2ccsc2)[C@H]2COCC=C12`, the inhibition is 0% (inactive). On to `CCc1nc2c(cnn2-c2ccc(Cl)cc2)c(=O)n1-c1ccc2c(c1)OCCO2`, for which the inhibition is 2% (inactive). Regarding `COc1cccc(-c2nnc(NC(=O)c3ccccc3Br)o2)c1`, the inhibition is 0% (inactive).

As for `Cn1c(=O)c2c(nc(NCc3ccco3)n2C/C=C/c2ccccc2)n(C)c1=O`, the inhibition was 0% (inactive). Take `CC1CCc2nn(CC(=O)NCc3ccc4c(c3)OCO4)cc2C1` (configuration not stated): the inhibition is 1% (inactive).

`CCOC(=O)c1c(C)oc2ccc(NS(=O)(=O)c3ccc4c5c(cccc35)C(=O)N4)cc12`: the inhibition was 3% (inactive). Take `Cc1csc(NC(=O)c2ccccc2C(=O)O)n1`: the inhibition was 5% (inactive). As for `Cc1cc(NC(=O)CSc2nc3ccsc3c(=O)n2NC(=O)c2ccccc2)no1`, the inhibition was 1% (inactive). In the case of `COCC(=O)N(c1ccc(C(C)C)cc1)C1C=CS(=O)(=O)C1` (configuration not stated), the inhibition is 0% (inactive).

With `FC(F)(F)c1cc(-c2ccccc2)nc(N2CCCCC2)n1`, the inhibition was 2% (inactive).

Take `CCCc1cn(S(=O)(=O)c2ccc(OC)cc2OC)nc1N`: the inhibition was 0% (inactive). On to `COc1ccc(C2CC(=O)C3=C(C2)Nc2ccccc2N(C(=O)C2CC2)C3c2cccnc2)cc1OC` (configuration not stated), for which the inhibition is 8% (inactive). Regarding `O=S(=O)(CCOc1ccccc1)c1nc2ccccc2[nH]1`, the inhibition is 0% (inactive). For the compound `CC1Cc2ccccc2N1CC(=O)NC(=O)NCc1ccco1` (configuration not stated), the inhibition is 2% (inactive).

Source of the values: PubChem BioAssay.
